Experimental data published in PubChem BioAssay (NCATS).
Results filed as inconclusive are left out. Values without a mark were called inactive. Activity calls are given as the source filed them. The call rests on the fitted dose curve; in most records, active means well fitted inhibition curve with a large enough effect; inconclusive means small, poorly fitted or top-dose-only effect; inactive means no such curve, though single readings can be large or run the other way.

Assay: qHTS Screen of the MIPE 4.0 Collection Against Ewings Sarcoma (TC32) (AID 1259256); further: nearly all actives have a fitted effect of over 45% in size;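 on viability (percent of control): 100% = DMSO-treated cells and 0% = medium-only wells without cells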
Details: TC32 Ewing sarcoma viability, CellTiter-Glo, 48 h; series mostly up to 45.8 µM; viability (percent of control): at the top concentration
In short: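 Measured: ATP luminescence (CellTiter-Glo) 10 min after reagent addition, following 48 h drug treatment. Relative luciferase units converted to percent activity, with no-cell wells as full and DMSO wells as zero inhibition.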
Potency means the concentration at half of the fitted maximal effect.

SMILES	Potency	viability (percent of control)
COc1cc2c(NC3CCN(C(C)C)CC3)nc(C3CCCCC3)nc2cc1OCCCN1CCCC1	5260 nM (active)	–
Cc1cc(N2CCOCC2)cc2[nH]c(-c3c(NC[C@@H](O)c4cccc(Cl)c4)cc[nH]c3=O)nc12	1870 nM (active)	–
CNC(=O)c1ccc(-c2cnc3ncc(Cc4ccc5ncccc5c4)n3n2)cc1F	–	132%
C=CC(=O)Nc1cccc(Oc2nc(Nc3ccc(N4CCN(C)CC4)cc3)ncc2Cl)c1	2640 nM (active)	–
O=C(Cc1ccc(-c2ccc(OCCN3CCOCC3)cc2)cn1)NCc1ccccc1	23.5 nM (active)	–
Clc1cccc(-n2nnnc2NCc2ccccc2Oc2ccccn2)c1Cl	–	121%
COc1cccc2c(NCc3ccccc3)nc(-n3c(N)nc4ccccc43)nc12	10500 nM (active)	–
Nc1ncnc2c1c(-c1cccc(OCc3ccccc3)c1)cn2C1CC(CN2CCCC2)C1 (stereo unspecified)	5260 nM (active)	–
Cc1c(CN2CCN(S(C)(=O)=O)CC2)sc2c(N3CCOCC3)nc(-c3cnc(N)nc3)nc12	37.2 nM (active)	–
O=C1CCC[C@@H]2[C@H]3CCC[N+]4([O-])CCC[C@@H](CN12)[C@@H]34 (stereo partly specified)	–	113%
NC(=O)c1cccc2cn(-c3ccc([C@@H]4CCCNC4)cc3)nc12	2350 nM (active)	–
COc1cccc(Nc2c(C(N)=O)cnc3c(C)cc(S(=O)(=O)c4cccc(C(=O)N(C)C)c4)cc23)c1	–	114% [at 23.2 µM]
O=c1c2ccccc2nc2n1CCc1c-2[nH]c2ccccc12	–	104%
CN(C)Cc1c(C(=O)NCCOc2ccc(C(=O)NO)cc2)oc2ccccc12	833 nM (active)	–
CCN(CC)CCNC(=O)c1ccc2nc(-c3ccccc3)c(-c3ccc(CN4CCC(n5c(=O)[nH]c6ccccc65)CC4)cc3)nc2c1	18700 nM (active)	–
COc1ccc2c(OCc3nnc4ccc(-c5ccccc5)nn34)ccnc2c1	–	134%

SMILES	Potency	viability (percent of control)
Nc1ncnc2c1c(-c1cnc3[nH]ccc3c1)nn2C1CCCC1	1050 nM (active)	–
CC(C)c1cc(-c2n[nH]c(=O)n2-c2ccc3c(ccn3C)c2)c(O)cc1O	52.6 nM (active)	–
COc1cc2c(cc1-c1c(C)noc1C)ncc1[nH]c(=O)n([C@H](C)c3ccccn3)c12	4690 nM (active)	–
COc1cc(Nc2ncc(F)c(Nc3ccc4c(n3)N(COP(=O)(O)O)C(=O)C(C)(C)O4)n2)cc(OC)c1OC	3320 nM (active)	–
CC[C@@]1(O)C(=O)OCc2c1cc1n(c2=O)Cc2cc3cc(O)ccc3nc2-1	3.3 nM (active)	–
Cc1ccc2nc(NC(=O)CSc3nc4c(c(=O)n3-c3ccccc3)SCC4)sc2c1	16600 nM (active)	–
CN1CCN(Cc2ccc(NC(=O)Nc3ccc(Oc4cc(NC(=O)C5CC5)ncn4)cc3)cc2C(F)(F)F)CC1	296 nM (active)	–
COc1ccc(C(=O)CC2(O)C(=O)Nc3c(Cl)ccc(Cl)c32)cc1 (stereo unspecified)	1660 nM (active)	–
CC1(C)CC(=O)c2c(C(F)(F)F)nn(-c3ccc(C(N)=O)c(NC4CCC(OC(=O)CN)CC4)c3)c2C1 (stereo unspecified)	132 nM (active)	–
O=C(CCCCCCC(=O)Nc1ccc([C@H]2O[C@@H](CSc3nc(-c4ccccc4)c(-c4ccccc4)o3)C[C@@H](c3ccc(CO)cc3)O2)cc1)NO	13200 nM (active)	–
COc1cccc(-c2ccc(NC(=O)C3=C(C(=O)O)CCC3)c(F)c2)c1	16600 nM (active)	–
CCc1cc2c(cc1N1CCC(N3CCOCC3)CC1)C(C)(C)c1[nH]c3cc(C#N)ccc3c1C2=O	–	70.9%
OCc1ccc(-c2ccc(-c3ccc(CO)s3)o2)s1	18700 nM (active)	–
Cc1coc2c1C(=O)C(=O)c1c-2ccc2c1CCCC2(C)C	3.7 nM (active)	–
COc1ccc(-n2nc(C(N)=O)c3c2C(=O)N(c2ccc(N4CCCCC4=O)cc2)CC3)cc1	–	141%
